Data reported in PubChem BioAssay.
For some assays here: Measured potencies and affinities stand elsewhere. Activity calls are given as the source filed them.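 The calls were made as follows, unless noted: active = calcium signal ratio cut to more than 3 SD under the fully stimulated control mean yet still positive, in both repeats and the primary screen; inactive = the rest.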

Columns and labels:
[1] = tested on: TRPC4 beta (transient receptor potential cation channel C4), mouse; assay: TRPC4 cation channel opening, retest – cell-based, Fluo4 calcium, HEK293 TRPC4beta/mu-opioid, duplicates, 10 µM, confirmation (AID 2426;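 active = fluorescence ratio normalized to control raised more than 50% in primary screen plus both repeat runs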); details: Fluo4 calcium fluorescence, at 10 µM; active compounds read high
[2] = tested on: transient receptor potential cation channel C4 beta (TRPC4), mouse; assay: TRPC4 cation channel opening, second retest – cell-based, second round, Fluo4, HEK293 TRPC4beta/mu-opioid, 1 µM, confirmation (AID 2461;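 active = primary screen active and over 50% activation in each of two duplicate runs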); details: Fluo4 calcium fluorescence, at 1 µM; active compounds read high
[3] = tested on: TRPC4 (transient receptor potential cation channel C4 beta), mouse; assay: potentiation of DAMGO EC20 TRPC4 response – cell-based, second round, Fluo-4, HEK293 TRPC4beta/mu-opioid, 1 µM, confirmation (AID 2554;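 active = primary screen hit whose fluorescence ratio, in both repeats, exceeds the weak agonist control mean by 3 SD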); details: DAMGO EC20, Fluo-4 calcium flux, at 1 µM; active compounds read high
[4] = tested on: TRPC4 beta (transient receptor potential cation channel C4), mouse; assay: potentiation of DAMGO EC20 TRPC4 response – cell-based, Fluo-4, HEK293 TRPC4beta/mu-opioid, confirmation (AID 2555;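 active = primary screen hit whose calcium fluorescence ratio, in both repeats, exceeds the weak agonist control mean by 3 SD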); details: DAMGO EC20, Fluo-4 calcium flux, at 10 µM; active compounds read high
[5] = target: Short transient receptor potential channel 4 (Mus musculus) (UniProt Q9QUQ5); assay: blockers of DAMGO-evoked TRPC4 calcium flux – cell-based, Fluo4, HEK293 TRPC4beta/mu-opioid, confirmation (AID 2636;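 active = calcium signal cut by more than 3 SD below the full-agonist control yet still positive, in both repeats and the earlier primary screen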); details: at 10 µM; active compounds read high
[6] = target: Short transient receptor potential channel 4 (Mus musculus) (UniProt Q9QUQ5); assay: blockers of DAMGO-evoked TRPC4 calcium flux – cell-based, second round, Fluo4, HEK293 TRPC4beta/mu-opioid, 1 µM, confirmation (AID 2637); details: at 1 µM; active compounds read high;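 as to inhibition: percent of integrated ratio relative to wells lacking test compound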
[7] = target: Short transient receptor potential channel 4 (Mus musculus) (UniProt Q9QUQ5); assay: calcium entry via TRPC4 opening agents – cell-based, HEK293 TRPC4/mu-opioid, Fluo-4 calcium, dose response (AID 434937;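 active = primary screen activator hit with a dose response curve and TRPC4 channel activation at any tested dose; inactive = no activation, no dose response, or not a primary hit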)
[8] = target: Short transient receptor potential channel 4 (Mus musculus) (UniProt Q9QUQ5); assay: potentiation of DAMGO-evoked TRPC4 calcium signal – cell-based, HEK293 TRPC4/mu-opioid, Fluo-4 calcium, EC20 DAMGO, dose response (AID 434941;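 active = earlier screen potentiator hit that boosts the TRPC4 ion channel at some dose, with a dose response; inactive = no potentiation, no dose response, or not a prior hit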;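 also: calcium entry triggered by an EC20 dose of DAMGO at the co-expressed mu-opioid receptor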)
[9] = target: Short transient receptor potential channel 6 (Mus musculus) (UniProt Q61143); assay: TRPC6 blockade by TRPC4 inhibitor hits – cell-based, HEK293, membrane potential dye, duplicate, selectivity assay for TRPC4 inhibitor project, confirmation (AID 434948;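 active = active in primary screen and both duplicates, each dropping signal beyond three positive-control SD with fluorescence still positive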); details: HEK293 TRPC6, membrane potential dye fluorescence, at 10 µM, stimulated with maximal-effect acetylcholine; active compounds read high
[10] = target: Short transient receptor potential channel 6 (Mus musculus) (UniProt Q61143); assay: TRPC6 opening by TRPC4 activator hits – cell-based, HEK293, membrane potential dye, duplicate, selectivity assay for TRPC4 activator project, confirmation (AID 434950;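 active = membrane potential signal rise above negative control mean plus 3 SD in both duplicates, also active in the earlier TRPC4 screen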); details: HEK293 TRPC6, membrane potential fluorescence, at 10 µM; activation: active compounds read high; outcome: activation
[11] = target: Short transient receptor potential channel 6 (Mus musculus) (UniProt Q61143); assay: positive modulators of mouse TRPC6 channel – HEK293 cells, membrane potential dye, duplicate, selectivity assay for TRPC4 potentiator project, confirmation (AID 434952;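 active = compound raising the membrane signal above positive-control mean plus 3 SD in both repeats, and a primary screen hit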); details: HEK293 TRPC6, membrane potential dye fluorescence, at 10 µM, maximal acetylcholine added after compound; active compounds read high
[12] = target: Short transient receptor potential channel 4 (Mus musculus) (UniProt Q9QUQ5); assay: calcium flux activators in TRPC4/5HT1a cells, counter-screen for TRPC4 activator project, cell-based, second counter screen, HEK293 TRPC4/5HT1a, Fluo-4 (AID 434977;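 active = calcium signal rise above buffer-control mean plus 5 SD in both duplicates, and also a hit in the primary screen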); details: Fluo-4 calcium flux, at 10 µM; active compounds read high
[13] = serotonin-gated TRPC4 signal block – cell-based, second counter screen, HEK293 TRPC4/5HT1a, Fluo-4, counter-screen for TRPC4 inhibitor project, confirmation (AID 434978;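 active = primary screen active whose calcium signal fell more than 3 SD beyond the full-serotonin control mean in both duplicate plates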;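 as to outcome: serotonin given first at submaximal then at maximal dose after compound preincubation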); details: Fluo-4 calcium flux, at 10 µM, serotonin added to trigger calcium flux; active compounds read high
[14] = tested on: TRPC4 (mouse), co-expressed with 5HT1a in HEK293; assay: enhancement of serotonin-evoked TRPC4 response – cell-based, second counter screen, HEK293 TRPC4/5HT1a, Fluo-4, counter-screen for TRPC4 potentiator project, confirmation (AID 434979;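 active = signal rise over 3 SD above mean of control wells given weak agonist, in both repeats and first screen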); details: Fluo-4 calcium flux, at 10 µM, serotonin added at its EC20 dose; active compounds read high
[15] = nonspecific calcium rise without TRPC4 – cell-based, HEK293 mu-opioid receptor line, counter-screen for TRPC4 activator project, confirmation (AID 449723;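 active = hit in primary screen, with calcium signal over 5 SD above buffer well mean in both duplicates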;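 also: counter screen cells carry the mu-opioid receptor alone and lack TRPC4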); details: HEK293 mu-opioid cells, Fluo-4 calcium fluorescence, at 10 µM; active compounds read high
[16] = nonspecific potentiation of DAMGO calcium response – cell-based, HEK293 mu-opioid receptor line, counter-screen for TRPC4 allosteric potentiator project, confirmation (AID 449724;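 active = calcium signal rise more than 3 SD above the low-dose agonist control mean, in both duplicate plates and the primary screen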); details: HEK293 mu-opioid receptor cells, Fluo-4 calcium flux, at 10 µM, compound added before EC20 DAMGO stimulus; active compounds read high

Short transient receptor potential channel 6 (Mus musculus), sequence (Q61143 whole entry, looked up): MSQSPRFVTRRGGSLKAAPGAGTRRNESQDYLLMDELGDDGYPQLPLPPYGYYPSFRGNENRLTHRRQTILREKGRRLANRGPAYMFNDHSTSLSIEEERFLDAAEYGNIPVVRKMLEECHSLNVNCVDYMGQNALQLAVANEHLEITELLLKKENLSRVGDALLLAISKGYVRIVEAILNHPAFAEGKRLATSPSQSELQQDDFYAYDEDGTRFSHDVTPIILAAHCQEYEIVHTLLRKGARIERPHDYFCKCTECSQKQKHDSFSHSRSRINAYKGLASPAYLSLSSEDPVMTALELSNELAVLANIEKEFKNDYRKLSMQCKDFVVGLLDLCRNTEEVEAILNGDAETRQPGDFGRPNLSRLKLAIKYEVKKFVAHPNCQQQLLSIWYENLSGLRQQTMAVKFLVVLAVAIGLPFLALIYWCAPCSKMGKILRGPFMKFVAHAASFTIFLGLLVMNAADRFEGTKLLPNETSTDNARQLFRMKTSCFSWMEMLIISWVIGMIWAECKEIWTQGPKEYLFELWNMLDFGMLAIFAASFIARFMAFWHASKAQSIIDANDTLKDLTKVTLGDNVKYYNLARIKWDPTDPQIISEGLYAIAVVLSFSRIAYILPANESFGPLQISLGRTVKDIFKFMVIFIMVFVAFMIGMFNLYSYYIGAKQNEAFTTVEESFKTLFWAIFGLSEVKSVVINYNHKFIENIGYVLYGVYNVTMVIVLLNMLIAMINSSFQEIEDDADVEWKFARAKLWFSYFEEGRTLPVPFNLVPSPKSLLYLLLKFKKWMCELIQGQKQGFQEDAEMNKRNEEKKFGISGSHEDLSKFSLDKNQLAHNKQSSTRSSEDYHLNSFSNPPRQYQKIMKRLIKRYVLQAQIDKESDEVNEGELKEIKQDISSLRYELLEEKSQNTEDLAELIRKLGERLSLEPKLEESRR
Short transient receptor potential channel 4 (Mus musculus), sequence (Q9QUQ5 whole entry, looked up): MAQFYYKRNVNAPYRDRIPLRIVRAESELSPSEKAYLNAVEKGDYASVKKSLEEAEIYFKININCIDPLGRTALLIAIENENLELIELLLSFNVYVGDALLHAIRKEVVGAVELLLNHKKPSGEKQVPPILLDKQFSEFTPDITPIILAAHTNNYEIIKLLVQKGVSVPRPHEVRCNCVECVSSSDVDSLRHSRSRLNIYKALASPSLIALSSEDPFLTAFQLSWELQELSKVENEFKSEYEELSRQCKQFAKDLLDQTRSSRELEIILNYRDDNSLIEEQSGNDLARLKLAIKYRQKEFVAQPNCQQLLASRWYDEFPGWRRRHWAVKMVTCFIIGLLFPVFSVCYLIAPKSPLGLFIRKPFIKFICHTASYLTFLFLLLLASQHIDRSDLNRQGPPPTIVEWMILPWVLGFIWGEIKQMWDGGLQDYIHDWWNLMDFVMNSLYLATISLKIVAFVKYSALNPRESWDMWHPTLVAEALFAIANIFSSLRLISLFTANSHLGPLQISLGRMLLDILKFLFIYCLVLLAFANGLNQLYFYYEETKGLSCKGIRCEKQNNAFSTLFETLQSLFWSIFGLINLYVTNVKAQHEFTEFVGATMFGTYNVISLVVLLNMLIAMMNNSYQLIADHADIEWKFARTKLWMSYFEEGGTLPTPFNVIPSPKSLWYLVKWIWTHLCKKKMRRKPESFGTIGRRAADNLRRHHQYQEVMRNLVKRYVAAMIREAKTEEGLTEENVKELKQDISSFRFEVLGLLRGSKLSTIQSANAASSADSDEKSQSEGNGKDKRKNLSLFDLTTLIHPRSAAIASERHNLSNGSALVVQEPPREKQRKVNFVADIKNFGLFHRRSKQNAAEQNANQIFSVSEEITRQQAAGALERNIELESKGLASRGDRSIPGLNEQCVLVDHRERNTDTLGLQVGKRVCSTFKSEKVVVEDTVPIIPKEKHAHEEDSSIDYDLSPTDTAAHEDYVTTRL

Cc1ccc2cc(CN(CCCN3CCOCC3)C(c3nnnn3Cc3ccco3)C(C)C)c(=O)[nH]c2c1C (configuration not stated)
outcome [1]: inactive | outcome [2]: inactive | outcome [3]: inactive | outcome [4]: inactive | inhibition [5]: 98% (active) | inhibition [6]: 72% (active) | outcome [7]: inactive | outcome [8]: inactive | outcome [9]: inactive | outcome [10]: inactive | outcome [11]: inactive | outcome [12]: inactive | outcome [13]: inactive | outcome [14]: inactive | outcome [15]: inactive | outcome [16]: inactive

N#Cc1c(NC(=O)C2CC(Cl)=CCC2C(=O)O)sc2c1CCCCC2 (configuration not stated)
outcome [1]: inactive | outcome [2]: inactive | outcome [3]: inactive | outcome [4]: inactive | inhibition [5]: 51% (active) | outcome [6]: inactive | outcome [7]: inactive | outcome [8]: inactive | outcome [9]: inactive | outcome [10]: inactive | outcome [11]: inactive | outcome [12]: inactive | inhibition [13]: 18.6% (active) | outcome [14]: inactive | outcome [15]: inactive | outcome [16]: inactive

Cc1ccc(S(=O)(=O)c2cnc(-c3ccccc3)nc2N2CCN(C)CC2)cc1
outcome [1]: inactive | outcome [2]: inactive | outcome [3]: inactive | outcome [4]: inactive | inhibition [5]: 64% (active) | outcome [6]: inactive | outcome [7]: inactive | outcome [8]: inactive | outcome [9]: inactive | outcome [10]: inactive | outcome [11]: inactive | outcome [12]: inactive | outcome [13]: inactive | outcome [14]: inactive | outcome [15]: inactive | outcome [16]: inactive

NC(=O)c1nsc(C(=O)N(Cc2ccco2)C(C(=O)NCC2CCCO2)c2ccc(F)cc2)c1N (configuration not stated)
outcome [1]: inactive | outcome [2]: inactive | outcome [3]: inactive | outcome [4]: inactive | inhibition [5]: 76% (active) | outcome [6]: inactive | outcome [7]: inactive | outcome [8]: inactive | outcome [9]: inactive | outcome [10]: inactive | outcome [11]: inactive | outcome [12]: inactive | outcome [13]: inactive | outcome [14]: inactive | outcome [15]: inactive | outcome [16]: inactive

O=C(c1cccc(C(F)(F)F)c1)C1CCCN(Cc2cccn2-c2ccccn2)C1 (configuration not stated)
outcome [1]: inactive | outcome [2]: inactive | outcome [3]: inactive | outcome [4]: inactive | inhibition [5]: 72% (active) | outcome [6]: inactive | outcome [7]: inactive | outcome [8]: inactive | inhibition [9]: 43% (active) | outcome [10]: inactive | outcome [11]: inactive | outcome [12]: inactive | inhibition [13]: 29.2% (active) | outcome [14]: inactive | outcome [15]: inactive | outcome [16]: inactive

C=CCSc1nnc2n(-c3ccccc3OC)c(=O)c3c4c(sc3n12)CCC4
outcome [1]: inactive | outcome [2]: inactive | outcome [3]: inactive | outcome [4]: inactive | inhibition [5]: 58% (active) | outcome [6]: inactive | outcome [7]: inactive | outcome [8]: inactive | outcome [9]: inactive | outcome [10]: inactive | outcome [11]: inactive | outcome [12]: inactive | inhibition [13]: 29.1% (active) | outcome [14]: inactive | outcome [15]: inactive | outcome [16]: inactive

Cc1ccc(NC(=O)CSCC(=O)OCc2cc(=O)oc3cc(O)ccc23)c(C)c1
outcome [1]: inactive | outcome [2]: inactive | outcome [3]: inactive | outcome [4]: inactive | inhibition [5]: 80% (active) | outcome [6]: inactive | outcome [7]: inactive | outcome [8]: inactive | outcome [9]: inactive | outcome [10]: inactive | outcome [11]: inactive | outcome [12]: inactive | outcome [13]: inactive | outcome [14]: inactive | outcome [15]: inactive | outcome [16]: inactive

O=C(CN1CCCCCC1)N1c2ccccc2Sc2ccccc21
outcome [1]: inactive | outcome [2]: inactive | outcome [3]: inactive | outcome [4]: inactive | inhibition [5]: 79% (active) | inhibition [6]: 56% (active) | outcome [7]: inactive | outcome [8]: inactive | inhibition [9]: 21% (active) | outcome [10]: inactive | outcome [11]: inactive | outcome [12]: inactive | inhibition [13]: 29.7% (active) | outcome [14]: inactive | outcome [15]: inactive | outcome [16]: inactive

CSc1nc(N2CCOCC2)c2c3c(sc2n1)CCCC3
outcome [1]: inactive | outcome [2]: inactive | outcome [3]: inactive | outcome [4]: inactive | inhibition [5]: 75% (active) | outcome [6]: inactive | outcome [7]: inactive | outcome [8]: inactive | outcome [9]: inactive | outcome [10]: inactive | outcome [11]: inactive | outcome [12]: inactive | inhibition [13]: 37.5% (active) | outcome [14]: inactive | outcome [15]: inactive | outcome [16]: inactive

COc1ccc(CN(C)C(=O)c2ccc(NC(=O)CC3SC(N4CCCC4)=NC3=O)cc2)c(OC)c1 (configuration not stated)
outcome [1]: inactive | outcome [2]: inactive | outcome [3]: inactive | outcome [4]: inactive | inhibition [5]: 56% (active) | outcome [6]: inactive | outcome [7]: inactive | outcome [8]: inactive | outcome [9]: inactive | outcome [10]: inactive | outcome [11]: inactive | outcome [12]: inactive | outcome [13]: inactive | outcome [14]: inactive | outcome [15]: inactive | outcome [16]: inactive

c1ccc(-c2ccccc2OCCOCCN2CCCCC2)cc1
outcome [1]: inactive | outcome [2]: inactive | outcome [3]: inactive | outcome [4]: inactive | inhibition [5]: 94% (active) | inhibition [6]: 44% (active) | outcome [7]: inactive | outcome [8]: inactive | outcome [9]: inactive | outcome [10]: inactive | outcome [11]: inactive | outcome [12]: inactive | inhibition [13]: 33.7% (active) | outcome [14]: inactive | outcome [15]: inactive | outcome [16]: inactive

COc1ccc(OC)c(Nc2cc(C)nc3ccc(C)cc23)c1
outcome [1]: inactive | outcome [2]: inactive | outcome [3]: inactive | outcome [4]: inactive | inhibition [5]: 38% (active) | outcome [6]: inactive | outcome [7]: inactive | outcome [8]: inactive | inhibition [9]: 41% (active) | outcome [10]: inactive | outcome [11]: inactive | outcome [12]: inactive | outcome [13]: inactive | outcome [14]: inactive | outcome [15]: inactive | outcome [16]: inactive

Cc1ccc(C)c2c(N)c3c(nc12)CCCCC3 (tested in a mixture with another compound)
outcome [1]: inactive | outcome [2]: inactive | outcome [3]: inactive | outcome [4]: inactive | inhibition [5]: 97% (active) | inhibition [6]: 69% (active) | outcome [7]: inactive | outcome [8]: inactive | inhibition [9]: 33.5% (active) | outcome [10]: inactive | outcome [11]: inactive | outcome [12]: inactive | inhibition [13]: 8.52% (active) | outcome [14]: inactive | outcome [15]: inactive | outcome [16]: inactive

Cc1ccc(Nc2cc(C)nc3ccc(C)cc23)cc1
outcome [1]: inactive | outcome [2]: inactive | outcome [3]: inactive | outcome [4]: inactive | outcome [5]: inactive | outcome [6]: inactive | outcome [7]: inactive | outcome [8]: inactive | inhibition [9]: 35% (active) | outcome [10]: inactive | outcome [11]: inactive | outcome [12]: inactive | inhibition [13]: 25.7% (active) | outcome [14]: inactive | outcome [15]: inactive | outcome [16]: inactive

CCCNCc1cc(Br)ccc1OCC(=O)NCCc1ccccc1
outcome [1]: inactive | outcome [2]: inactive | outcome [3]: inactive | outcome [4]: inactive | inhibition [5]: 99% (active) | inhibition [6]: 52% (active) | outcome [7]: inactive | outcome [8]: inactive | outcome [9]: inactive | outcome [10]: inactive | outcome [11]: inactive | outcome [12]: inactive | outcome [13]: inactive | outcome [14]: inactive | outcome [15]: inactive | outcome [16]: inactive

COc1ccccc1CNCC(c1ccccc1)c1ccccc1
outcome [1]: inactive | outcome [2]: inactive | outcome [3]: inactive | outcome [4]: inactive | inhibition [5]: 60% (active) | outcome [6]: inactive | outcome [7]: inactive | outcome [8]: inactive | inhibition [9]: 55% (active) | outcome [10]: inactive | outcome [11]: inactive | outcome [12]: inactive | inhibition [13]: 44.3% (active) | outcome [14]: inactive | outcome [15]: inactive | outcome [16]: inactive

COc1cccc(/C=C2\SC(=S)N(NS(=O)(=O)c3ccc(C)cc3)C2=O)c1OC
outcome [1]: inactive | outcome [2]: inactive | outcome [3]: inactive | outcome [4]: inactive | inhibition [5]: 95% (active) | outcome [6]: inactive | outcome [7]: inactive | outcome [8]: inactive | outcome [9]: inactive | outcome [10]: inactive | outcome [11]: inactive | outcome [12]: inactive | inhibition [13]: 4.07% (active) | outcome [14]: inactive | outcome [15]: inactive | outcome [16]: inactive
